An excerpt weighted towards active compounds, which were near 2.6% of everything screened.
HepG2 tox: qHTS for Inhibitors of TGF-b: Cytotox Counterscreen; HepG2 CAGA-GFP viability, ATP luminescence, 18 h; Potency, µM (highest dose often 46.1 µM), without a hit: at the top dose activity change, negative = cytotoxicity, most hits filed as cytotoxic; hit rate 0.76% among 410,000; AID 588856, 2011; further: potency means the concentration at half of the fitted maximal effect
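HepG2 CAGA-GFP cells (1000/well, DMEM with 1% FBS) received compound, then TGF-beta at 500 pg/mL final, and were incubated 18 hours at 37 degrees C. Viability was read by CellTiter-Glo luminescence. Media-only wells were set as complete cell-killing and DMSO as no toxicity.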
uPA surface inh: qHTS for Inhibitors of Cell Surface uPA Generation; hit rate 0.31% among 330,000; Potency, µM (highest dose often 38.3 µM), for inactives: at the highest dose activity change, negative = inhibition, usual class: inhibitors; cell surface uPA generation assay, qHTS; active means well fitted inhibition curve with a large enough effect; inconclusive means small, poorly fitted or top-dose-only effect; inactive means no such curve, though single readings can be large or run the other way; tested in mouse RAW 264.7 cells; further: potency means the concentration at half of the fitted maximal effect; on the % scale 0 is the no-effect control and ±100 the full control effect; nearly all actives have a fitted effect of over 55% in size
ATXN2 expr inh: Primary qHTS for Inhibitors of ATXN expression | HEK-293 ATXN2-luciferase reporter, luminescence, 24 h | Potency, µM (series often up to 57 µM), inactives show at the top dose activity change, negative = inhibition, actives largely listed as inhibitors | hit rate 0.72% among 360,000 | AID 1745845, 2022; further: potency means the concentration at half of the fitted maximal effect; on the % scale 0 is the no-effect control and ±100 the full control effect; nearly all actives have a fitted effect of over 55% in size
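qHTS (up to 57 uM final) was run with 24 h compound exposure of reporter cells at 37 °C. Each well was multiplexed: SteadyGlo luminescence measured ATXN2-luciferase expression after a fluorogenic Gly-Phe-AFC viability readout (25 uM final).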
S2 tox: Viability Counterscreen for Primary qHTS for Inhibitors of ATXN expression; S2 cells (HEK-293 line with an ATXN2-luciferase reporter) viability, CellTiter-Fluor protease fluorescence, 24 h; Potency, µM (top dose mostly 56.7 µM), hits mostly cytotoxic; hit rate 0.49% among 400,000; AID 651635, 2014; further: potency means the concentration at half of the fitted maximal effect; nearly all actives have a fitted effect of over 40% in size
TGFb SMAD3 inh: qHTS for Inhibitors of TGF-b; HepG2 CAGA-GFP TGF-b/SMAD3 reporter, GFP fluorescence, 18 h; TGF-beta stimulated, 500 pg/mL final; Potency, µM (highest dose often 46.1 µM), inactives show at the highest dose activity, negative = inhibition, hits mostly inhibitors; hit rate 1.2% among 410,000; AID 588855, 2011; further: potency means the concentration at half of the fitted maximal effect; on the % scale 0 is the no-effect control and ±100 the full control effect; nearly all actives have a fitted effect of over 65% in size
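HEPG2 CAGA-GFP reporter cells (1000/well, DMEM with 1% FBS) received compounds, then recombinant TGF-beta at 500 pg/mL final for 18 hours at 37 degrees C. Per-cell GFP summed per well was normalised to unstimulated and stimulated DMSO controls before curve fitting.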
Giardia killer: Small Molecules that selectively kill Giardia lamblia: qHTS | hit rate 0.15% among 340,000 | Giardia lamblia trophozoite viability | activity change, % at 7.66 µM, hits read low; in the data active means activity change below about -80%; inconclusive means between about -30% and that limit;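 further: parasites exposed to compound for two days anaerobically before the ATP read; on the % scale 0 is the no-effect control and ±100 the full control effect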
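Giardia lamblia trophozoites (100 cells/well) were incubated with compounds for 48 h at 37 deg C under anaerobic conditions. Viability was read as ATP content by one-step luminescence after 15-30 min at room temperature.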
An asterisk follows results filed as active; i = inactive; ? = inconclusive; nt = no result shown; ! = not confirmed by another sample; [ ] = remark or other dose. Unless noted, the call rests on the fitted dose curve; in most records, active means well fitted curve in the direction sought with a large enough effect; inconclusive means small, poorly fitted or top-dose-only effect, or another doubt; inactive means no such curve, though single readings can be large; an effect the other way counts as inactive or inconclusive.

SMILES | HepG2 tox | uPA surface inh | ATXN2 expr inh | S2 tox | TGFb SMAD3 inh | Giardia killer
CC1OC(CC(=O)O)CC2=C1C(=O)c1c(O)cccc1C2=O (stereo not drawn) | 0.5µM* | -9% | 1.2µM* | 0.95µM* | ? | 6
Cc1cnc(-n2ncc(C(=O)NCC(C)(C)N3CCOCC3)c2C(C)C)nc1-c1ccc(F)cc1 | nt | nt | nt | i | nt | nt
OC(c1cccc(Cl)c1)c1nc(-c2ccc(F)c(Cl)c2)cs1 (stereo not drawn) | -59% | nt | 7% | i | ? | nt
Cc1ccc(C(=O)CCS(=O)(=O)c2ccc(F)cc2)cc1 | 13µM* | 11µM* | 4% | i | 16µM* | 10
Cc1ccc(N(CC(=O)NCc2ccccc2Cl)S(=O)(=O)c2c(C)noc2C)cc1 | 0% | 0% | -3% | i | -9% | -1
O=C(c1ccc([N+](=O)[O-])o1)N(Cc1nnc(-c2ccccc2Cl)o1)C1CC1 | 1% | ? | -20% | i | 1% | ?
COc1ccc(-c2cc(C(=O)N/N=C/c3ccc4c(c3)OCO4)c3ccccc3n2)c(OC)c1 | 11µM* | -18% | 120% | i | -1% | 3
C=CCSc1nsc(NC(=O)Nc2ccc(F)cc2)n1 | -38% | -18% | ? | 8.9µM* | 6.3µM* | -4
Cc1cc(C(=O)N/N=C/c2ccc([N+](=O)[O-])s2)n[nH]1 | 18µM* | -19% | 14µM* | ? | 11µM* | -90*
O=C1C=C(N2CCCCC2)c2ccccc2C1=O | -103% | -16% | 30µM* | nt | 2.8µM* | -11
CC(=O)C1=C(C)OC(N)=C(C#N)C1c1cc([N+](=O)[O-])ccc1Cl (stereo not drawn) | 6.3µM* | -5% | -24% | i | ? | -5
CCCc1nc2ccc(C)cn2c1Cc1ccccc1OC | -41% | nt | ? | nt | ? | nt
CCN(CC)c1ccc(NC2=C(Cl)C(=O)c3ccccc3C2=O)cc1 | -50% | -2% | 20µM* | 10µM* | ? | -3
O=c1c2c(nc3c(-c4ccc(Cl)cc4)c[nH]n13)CCC2 | -25% | -10% | 13µM* | ? | ? | -20
c1ccc(-c2nnc(NC3=NCCC3)o2)cc1 | -17% | -8% | ? | i | -5% | -16
CCN(C[C@H]1N[C@@](CC)(C(=O)OC)[C@H]2C(=O)N(Cc3ccccc3)C(=O)[C@@H]12)C(=O)c1ccc(C(C)(C)C)cc1 | -65% | -7% | ? | 16µM* | ? | -8
CC1(C)CC(=O)c2c(C(F)(F)F)nn(-c3ccc(C(N)=O)c(NC4CCC(OC(=O)CN)CC4)c3)c2C1 (stereo not drawn) | nt | nt | 0.22µM* | nt | nt | nt
NC(=O)c1cccc2[nH]c(-c3ccc([C@H]4CCCN4)cc3F)nc12 | nt | nt | -24% | nt | nt | nt
Nc1nc(CCl)nc(Nc2cccc3ccccc23)n1 | 13µM* | ? | nt | ? | 11µM* | -2
Cc1ccc2nc(CSc3nc(C)ccc3C#N)[nH]c2c1 | -50% | nt | 2.2µM* | nt | -1% | -88*
CCNc1ccc(/C=C/c2ccnc3ccccc23)cc1 | -24% | nt | nt | nt | 0% | nt
Cc1ccc(CNC(=O)c2c(Nc3c(C)cccc3C)sc(C(=O)c3ccccc3)c2N)cc1 | -60% | nt | ? | nt | 13µM* | nt
COC(=O)c1c(OCc2ccccn2)cc(=O)n2c1CCN(C(=O)c1n[nH]c3c1CCCC3)CC2 | nt | nt | nt | i | nt | nt
COCCNc1nc(NCc2ccccc2OC)c2sccc2n1 | -26% | nt | ? | ? | 1% | nt
COC(=O)[C@@H]1CCCN1C(=O)c1c(OC)cc(=O)n2c1CCN(Cc1ccc3c(c1)OCCO3)CC2 | nt | nt | nt | i | nt | nt
SMILES | HepG2 tox | uPA surface inh | ATXN2 expr inh | S2 tox | TGFb SMAD3 inh | Giardia killer
Cn1c(SCCOc2ccccc2)nnc1-c1ccc(NC(=O)CCc2ccccc2)cc1 | -18% | nt | nt | nt | -15% | nt
Cc1ccccc1NC(=O)Nc1ccc2nc(N3CCN(C)CC3)cc(C)c2c1 | -7% | nt | -15% | i | 35% | nt
COc1cc(Nc2nc3ccccc3nc2NS(=O)(=O)c2ccc(NC(=O)c3ccc(C)c(OC)c3)cc2)cc(OC)c1 | nt | nt | 6% | nt | nt | nt
Cc1cccc(NC(=S)N(CCCN2CCCC2)Cc2cccn2Cc2ccc(Cl)cc2)c1 | i | 1% | 32µM* | nt | ? | 13
Cc1ccc(Nc2nc(=O)c3cc([N+](=O)[O-])ccc3s2)cc1 | 7% | 0% | nt | i | 5% | ?
O=c1c(-c2ccc(O)cc2)coc2cc(OC3O[C@H](CO)[C@H](O)[C@H](O)[C@H]3O)cc(O)c12 (stereo partly drawn) | nt | nt | 290% | nt | nt | nt
CCOC(=O)C1=C(C)c2ccccc2OC1(CC)C(=O)OCC (stereo not drawn) | -25% | 11% | 6% | i | -17% | ?
Cc1[nH]n(-c2ccc(Br)cc2)c(=O)c1C=Nc1ccc(S(=O)(=O)Nc2nccs2)cc1 | -71% | -3% | 1% | i | ? | -25
O=C(NCCCN1CCCCCC1)c1ccc2c(c1)sc1nc(-c3ccccc3)cn12 | 16µM* | nt | nt | nt | ? | nt
c1ccc(-c2noc(-c3ccc4ccccc4c3)n2)nc1 | -57% | -14% | 2.2µM* | i | 0% | -93*
CC(=O)NCCNc1nc(NCc2ccccc2)nc2ccsc12 | 7% | nt | 16% | i | ? | nt
Cn1c(=O)c(-c2c(Cl)cccc2Cl)cc2cnc(Nc3cccc(C(=O)O)c3)nc21 | nt | nt | 51% | nt | nt | nt
c1ccc2c(Nc3nc(N4CCOCC4)c4ccccc4n3)cccc2c1 | -39% | 12% | ? | i | 25µM* | 6
O=C(O)c1cccc(-c2nnn(Cc3ccccc3Cl)n2)c1 | 5% | 0% | 11µM* | i | 4% | 10
CNc1ccc(/C=C2\C=Cc3ccccc32)cc1 | -52% | nt | nt | nt | ? | nt
CCOC(=O)CNS(=O)(=O)c1cc(-c2nnc(Nc3cccc(O)c3)c3ccccc23)ccc1C | 11µM* | nt | nt | nt | 0% | nt
COc1ccc(C(=O)/C(C#N)=N/Nc2ccc([N+](=O)[O-])cc2)cc1 | -56% | 1µM* | nt | nt | ? | ?
CCC(C)(C)c1ccc(OCCCC[n+]2cccc(C)c2C)c(C(C)(C)CC)c1 | -132% | 8.9µM* | nt | nt | 10µM* | -19
CCN(C(=O)c1c(O)c2c(Cl)cccc2n(C)c1=O)c1ccccc1 | nt | nt | -11% | nt | nt | nt

Compound activity from PubChem.
